Source: PubChem BioAssay
FMDV inh: blocks foot and mouth disease virus; actives 1.2% (n = 410,000); FMDV antiviral cell-based qHTS; AID 1159524; Potency, µM (top dose mostly 57.9 µM), for the others: top-dose activity change, negative = inhibition, usual class: inhibitors; calls by dose curve; tested in HEK293T cells; further: read-out not given here; nearly all actives have a fitted effect of over 45% in size
VACV Venus inh: inhibitors of vaccinia virus (Venus reporter); Potency, µM (series often up to 36.5 µM), for the others: top-dose activity change, negative = inhibition, most hits filed as inhibitors; actives 0.46% (n = 330,000); AID 720580; Vaccinia virus Venus reporter expression, fluorescence; calls by dose curve; tested in A549 cells; further: nearly all actives have a fitted effect of over 30% in size
HCV inh: inhibitors of hepatitis C virus infection. AID 651820. Huh7.5.1 HCVcc-Cre infection, luciferase reporter, 44 h. Potency, µM (doses to about 41.8 µM), inactives show at the highest dose activity change, negative = inhibition, most hits filed as inhibitors. actives 3.4% (n = 340,000); active means well fitted inhibition curve with a large enough effect; inconclusive means small, poorly fitted or top-dose-only effect, or another doubt; inactive means no such curve, though single readings can be large or run the other way
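Cells (1,000/well) were plated 4 h before compound, then infected with HCVcc-Cre virus (~0.5 moi). After 44 h further culture, infection was read as luciferase luminescence following a 15 min substrate incubation at room temperature.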
VACV mCherry inh: inhibitors of vaccinia virus infection (mCherry reporter signal); Vaccinia virus mCherry reporter infection, fluorescence; Potency, µM (highest dose often 36.5 µM), for inactives: at the top dose activity change, negative = inhibition, hits mostly inhibitors; actives 0.63% (n = 310,000); calls by dose curve; tested in A549 cells; further: nearly all actives have a fitted effect of over 35% in size
Lassa entry inh: inhibitors of Lassa virus binding or cell entry | AID 540256 | actives 1.2% (n = 300,000) | Potency, µM (titrated, usually from 37.9 µM), without a hit: top-dose activity change, negative = inhibition, hits mostly inhibitors | Lassa virus pseudotype entry inhibition, cell reporter; calls by dose curve; tested in HEK293 cells; further: nearly all actives have a fitted effect of over 50% in size
MARV entry inh: Marburg virus entry inhibition; Marburg virus pseudotyped entry inhibition, cell reporter; Potency, µM (doses to about 37.8 µM), without a hit: at the highest dose activity change, negative = inhibition, actives largely listed as inhibitors; actives 1.8% (n = 300,000); calls by dose curve; tested in HEK293 cells
Active calls of the source: *; [ ] = remark or other dose. The list is not random: actives were taken first. Their share in the collection is about 5.3%. On the % scale 0 is the no-effect control and ±100 the full control effect; potency means the concentration at half of the fitted maximal effect.

How did O=[N+]([O-])c1ccc2c(c1)C=CC2 do in these assays?
VACV Venus inh: -10.0%; VACV mCherry inh: -12.9%

How did Cc1cc2oc(=O)c(CC(=O)NCCCN(C)C)c(C)c2c2occ(C(C)(C)C)c12 do in these assays?
FMDV inh: -9.6%; VACV Venus inh: inconclusive; HCV inh: 10µM*; VACV mCherry inh: 12.6µM*; Lassa entry inh: inconclusive; MARV entry inh: inconclusive

What do the screens show for `CC[C@H](C)[C@@H]1OC(=O)[C@@H](C)[C@@H](CC)NC(=O)[C@H](C)N(C)C(=O)C(C)(C)C(=O)C(C)NC(=O)[C@H](Cc2ccccc2)N(C)C(=O)[C@H](C(C)C)N(C)C(=O)CNC(=O)[C@H](CC(C)C)N(C)C(=O)CNC1=O` (some centres undefined)?
FMDV inh: 0.0%; VACV Venus inh: 2.24µM*; VACV mCherry inh: 2µM*

What do the screens show for `COc1ccc(CN2CCN(CC(O)Cn3c4ccccc4c4ccccc43)CC2)cc1` (centres undefined)?
FMDV inh: inconclusive; HCV inh: 11.2µM*; Lassa entry inh: -1.9%; MARV entry inh: -0.5%

How did CC1CN(S(=O)(=O)c2cc(C(=O)NCc3ccncc3)ccc2Cl)CC(C)O1 (centres undefined) do in these assays?
FMDV inh: 2.2%; HCV inh: 15.2%

How did COc1cccc(NC(=O)C2CCC(CNS(=O)(=O)c3ccc4c(c3)CCCC(=O)N4)CC2)c1 (centres undefined) do in these assays?
FMDV inh: inconclusive; VACV Venus inh: -4.2%; VACV mCherry inh: -17.7%; Lassa entry inh: -3.5%[46.1 µM]

Results for COCC(=O)Nc1cc(C(=O)N2CCCCC2c2nccs2)c2c(c1)nc(-c1ccncc1)n2C (centres undefined) ?
FMDV inh: -9.5%; VACV Venus inh: -2.5%; VACV mCherry inh: -11.2%

What do the screens show for `O=C(NC1CCCC1)c1cnn(-c2ccc(F)cc2F)c1C1CCNCC1`?
FMDV inh: 6.7%; VACV Venus inh: 5.9%; VACV mCherry inh: 2.9%; Lassa entry inh: inconclusive

Results for O=C(Cn1cncn1)NCC1Cc2cc(-c3ccsc3)cc(Cl)c2O1 (centres undefined) ?
FMDV inh: 3.2%; VACV Venus inh: -13.0%; VACV mCherry inh: -14.1%

Results for CC(=O)Nc1ccc(NC(=O)c2ccccc2CCc2ccccc2)cc1 ?
FMDV inh: -20.0%; VACV Venus inh: 4.3%; HCV inh: 19.6%; VACV mCherry inh: inactive; Lassa entry inh: 10µM*; MARV entry inh: inconclusive

What do the screens show for `COc1ccc(-n2nc3c(N4CCCC(C(=O)NCc5ccccc5C)C4)nnc(C)c3c2C)cc1` (centres undefined)?
FMDV inh: -25.9%; VACV Venus inh: inconclusive; VACV mCherry inh: inconclusive; Lassa entry inh: 6.31µM*

What do the screens show for `Oc1ccc2ccccc2c1CNc1ccc(Br)cc1`?
FMDV inh: -9.2%; HCV inh: 2.51µM*

What do the screens show for `COC(=O)c1cc(NC(=O)C(C)c2ccc(CC(C)C)cc2)ccc1O` (centres undefined)?
FMDV inh: -4.8%; VACV Venus inh: -8.4%; HCV inh: 11.2µM*; VACV mCherry inh: inconclusive; Lassa entry inh: inconclusive; MARV entry inh: inconclusive

How did COc1ccc(C(=O)NNC(=S)NC(=O)C(C)(C)C)cc1 do in these assays?
FMDV inh: -3.8%; VACV Venus inh: inconclusive; HCV inh: inconclusive; VACV mCherry inh: 3.98µM*; Lassa entry inh: inconclusive; MARV entry inh: inconclusive

What do the screens show for `CC(=O)c1cccc(-c2csc3ncnc(Sc4nnnn4C)c23)c1`?
FMDV inh: 35.5µM*

What do the screens show for `COCC(C)NC(=O)c1ccccc1OC(C)=O` (centres undefined)?
FMDV inh: 2.2%; HCV inh: 0.2%; Lassa entry inh: 0.0%; MARV entry inh: -3.2%

What do the screens show for `NC1=NC[C@H](Cc2ccc(O)cc2)N1CCCCC1CCCCC1`?
FMDV inh: inconclusive; VACV Venus inh: inconclusive; HCV inh: 3.8%[8.37 µM]; VACV mCherry inh: 8.91µM*

What do the screens show for `C/C(=N\Nc1ccc([N+](=O)[O-])cc1)c1ccc(N)cc1`?
FMDV inh: 29.3%; VACV Venus inh: -1.3%; HCV inh: -20.2%; VACV mCherry inh: -23.0%; Lassa entry inh: -13.4%; MARV entry inh: inconclusive

How did O=C(/C=C/c1ccco1)NC(=S)Nc1cccc(-c2nc3ccccc3s2)c1 do in these assays?
FMDV inh: -6.3%; VACV Venus inh: inconclusive; HCV inh: 10µM*; VACV mCherry inh: -22.9%; Lassa entry inh: -21.0%; MARV entry inh: 3.55µM*

Results for O=C(Nc1cc2ccccc2oc1=O)c1ccccc1 ?
FMDV inh: -80.8%; VACV Venus inh: -0.2%; HCV inh: -21.2%; VACV mCherry inh: 3.2%; Lassa entry inh: 2.51µM*; MARV entry inh: 1.26µM*

Results for O=C(Nc1ccc(Cl)cc1)C1=Cc2cc(Cl)ccc2OC1 ?
FMDV inh: inconclusive; VACV Venus inh: inconclusive; HCV inh: -26.6%; VACV mCherry inh: -20.4%[1.46 µM]; Lassa entry inh: 8.2%; MARV entry inh: 0.5%

How did Cc1cc2nc(-c3ccc(SCC(=O)N4CCc5ccccc54)nc3)[nH]c2cc1C do in these assays?
VACV Venus inh: -5.1%; HCV inh: 5.01µM*; VACV mCherry inh: inactive; Lassa entry inh: inconclusive; MARV entry inh: inconclusive

Results for CC(=O)N1CCn2c3c(c4cc(C)ccc42)CCCC31 (centres undefined) ?
FMDV inh: 11.0%; VACV Venus inh: -8.3%; HCV inh: -6.7%; VACV mCherry inh: inconclusive

What do the screens show for `COc1ccc(CCNC(=O)C2CCN(c3nc4ccccc4nc3C(F)(F)F)CC2)cc1OC`?
FMDV inh: -7.0%; VACV Venus inh: -23.4%; VACV mCherry inh: -18.1%; Lassa entry inh: 23.3%[46.1 µM]

Results for Cc1nn(Cc2ccccc2Cl)c2sc(C(=O)Nc3ccccc3N3CCOCC3)cc12 ?
FMDV inh: inconclusive; HCV inh: 12.6µM*; Lassa entry inh: 4.6%; MARV entry inh: 15.4%

Results for CCn1c(=O)c2cc(C(=O)NCCC(C)C)sc2c2ccccc21 ?
FMDV inh: 9.9%; HCV inh: -8.6%

Results for Cc1cc(S(=O)(=O)Nc2cccc([N+](=O)[O-])c2)c(C)s1 ?
FMDV inh: 0.0%; HCV inh: 14.6%
